Shiga inhibitor = inhibitors of Shiga toxin in Vero cells; Vero cells, Shiga toxin protein synthesis inhibition reporter; inhibition, % at 38.7 µM; 9.2% of 290,000 active; AID 2315; in the data active = inhibition mostly above about 28%, no sharp cut-off; inactive = mostly below about 43%
Tb PYK inh = inhibitors of Trypanosoma brucei pyruvate kinase; Q57TT1; TbPYK enzyme, Kinase-Glo Plus ATP luminescence, 45 min; Potency, µM (titrated, usually from 76.8 µM), usual class: inhibitors; 0.12% of 410,000 active; AID 624173; note: nearly all actives have a fitted effect of over 50% in size
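Luminescent Kinase-Glo Plus end-point after 45 min room-temperature reaction of T. brucei pyruvate kinase started with 130 uM ADP (final). Buffer TEA 50 mM pH 7.2 with KCl, MgCl2, BSA, Tween-20; titration-based qHTS with fitted concentration-effect curves.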
Giardia FBPA inh = blocks Giardia fructose-bisphosphate aldolase activity | A8B2U2 | purified Giardia FBPA | Potency, µM (top dose mostly 59.6 µM), actives largely listed as inhibitors | 0.71% of 290,000 active | AID 2451; note: nearly all actives have a fitted effect of over 55% in size
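Giardia FBPA (40 nM reagent) was preincubated 10 min at RT with compound (up to 57.5 uM final), then substrate plus GAPDH/TPI/NAD/arsenate coupling system with diaphorase/resazurin was added; resorufin fluorescence (525/598 nm) was read after 20 min.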
LmPK inhibitor = blocks Leishmania mexicana pyruvate kinase activity; purified LmPK, Kinase-Glo ATP luminescence, 1 h; Potency, µM (series often up to 57.5 µM), hits mostly inhibitors; Q27686; 0.37% of 290,000 active
Target sequence (Q27686 whole entry, looked up): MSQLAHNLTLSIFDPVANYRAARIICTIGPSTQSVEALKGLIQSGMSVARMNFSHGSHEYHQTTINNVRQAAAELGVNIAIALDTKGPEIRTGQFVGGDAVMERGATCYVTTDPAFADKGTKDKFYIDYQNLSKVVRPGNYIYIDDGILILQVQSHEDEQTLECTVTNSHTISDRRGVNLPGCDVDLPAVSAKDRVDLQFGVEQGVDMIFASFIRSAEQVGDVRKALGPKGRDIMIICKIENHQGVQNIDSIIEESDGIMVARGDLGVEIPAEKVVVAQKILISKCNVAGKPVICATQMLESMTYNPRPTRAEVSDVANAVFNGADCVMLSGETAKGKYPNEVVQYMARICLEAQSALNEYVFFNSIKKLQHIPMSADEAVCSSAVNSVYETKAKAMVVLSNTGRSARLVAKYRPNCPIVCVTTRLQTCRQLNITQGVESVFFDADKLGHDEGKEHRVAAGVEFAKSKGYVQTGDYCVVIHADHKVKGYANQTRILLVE
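0.1 nM LmPK, 0.5 mM PEP, 0.1 mM ADP; 50 mM imidazole pH 7.2, 7 mM MgCl2, 50 mM KCl; 1 h RT. Kinase-Glo luminescence readout, normalized to no-enzyme (full inhibition) and uninhibited wells.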
Sm TGR inh = blocks Schistosoma mansoni thioredoxin glutathione reductase | 3% of 360,000 active | Potency, µM (doses to about 114 µM), hits mostly inhibitors | purified TGR, DTNB reduction, TNB absorbance 405 nm; note: nearly all actives have a fitted effect of over 60% in size
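TGR 20 nM + NADPH 100 uM (dispensed conc.), cpd preinc 15 min RT; start with NADPH (500 uM addition) then DTNB (15 mM addition). Kinetic TNB absorbance, 405 nm filter. Four-parameter Hill fit across titration.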
Cycloheximide cs = affects cycloheximide protein synthesis inhibition readout, counter-screen. cell reporter, cycloheximide protein synthesis inhibition counterscreen. max response, %. 12% of 300,000 active; in the data active = max response mostly above about 13%, no sharp cut-off; inactive = mostly below about 14%; note: read at 38.3 µM for the half of the compounds with a filed dose
Hits are given with their value; n = inactive; u = inconclusive; x = not tested or not shown; + = active, no number; [ ] = dose if it differs, or a comment. Many of the other results were omitted from the sample, so hits are more common in it than they were. Unless noted, calls come from the whole dose curve; as a rule, active = well fitted curve in the direction sought with a large enough effect; inconclusive = small, poorly fitted or top-dose-only effect, or another doubt; inactive = no such curve, though single readings can be large; an effect the other way counts as inactive or inconclusive.

SMILES	Shiga inhibitor	Tb PYK inh	Giardia FBPA inh	LmPK inhibitor	Sm TGR inh	Cycloheximide cs
Cc1cccc(Cn2nnc3c2C(=O)c2ccccc2C3=O)c1	+	x	u	n	n	27
COc1ccccc1C(=O)NC(=S)N1CCCc2ccccc21	164.2	n	u	n	n	47.9
O=C(/C=C\Nc1cccc(F)c1)c1ccc2c(c1)OCO2	n	n	n	12.6µM	n	28.0
COC(=O)c1ccc(COc2ccc(Cl)cc2)o1	75	n	n	n	n	20
O=C(CCc1nc(-c2ccccc2)no1)NCCc1ccccc1	n	n	n	n	n	n
Cc1cc(-c2ccccc2)nc(N/N=C/c2ccco2)n1	85.1	u	n	n	n	35.7
Nc1nnc(Cc2ccccc2F)s1	n	n	n	n	n	n
CCCCOc1ccc(C(=O)Nc2cc(C)c(OCC(=O)N3CCOCC3)c(C)c2)cc1	n	n	n	n	n	21.9
COc1cccc2sc(Nc3nc(-c4ccncc4)cs3)nc12	n	n	n	n	n	n
Cn1nc(C2CC2)cc1NC(=O)C1(C)CCN1C(=O)Cc1ccc(-c2ccccc2)cc1 (stereo not drawn)	x	n	x	x	x	x
COc1ccc(CCNC(=O)NC2CCCCC2)cc1OC	n	n	n	n	n	n
CCN(c1ccccc1)c1ccc2cc(S(=O)(=O)N3CCCC3)ccc2n1	x	n	x	x	n	x
Cc1oc(C)c2c(=O)cc(-c3ccc4c(c3)OCO4)cc(OC(=O)c3ccccc3Cl)c12	x	n	x	x	40µM	x
Cc1cccc(Cn2c(CN3CCC(C(=O)NCCc4ccccc4)CC3)cc3ccccc32)c1	x	n	x	x	n	x
CCn1nc([N+](=O)[O-])c(C(C#N)c2nc3ccccc3n2C)c(Cl)c1=O (stereo not drawn)	n	n	n	n	14.1µM	n
COC(=O)C(CC(=O)c1ccccc1)CC(=O)c1ccccc1	43	n	n	n	n	17
CCC1CN(C(=O)Nc2cccc3c2CCCC3)c2cc(C)ccc2O1 (stereo not drawn)	x	n	x	x	n	x
O=C(NCc1ccccc1)c1ccc(NC(=O)C2CC2)cc1	x	n	x	x	x	x
N/C(=N\OC(=O)C(c1ccccc1)c1ccccc1)c1cccnc1	n	n	n	n	n	n
O=C(Nc1ccc(Br)cc1)c1ccco1	n	n	n	n	n	30
CCN1CCN(c2ccc(S(=O)(=O)N3CCOCC3)cc2NC(=O)C(C)Oc2ccc(Cl)cc2)CC1 (stereo not drawn)	x	n	x	x	n	x
O=C(COC(=O)c1cc2ccccc2o1)c1ccccc1	117.1	n	n	n	n	39.0
COC(=O)c1ccccc1NC(=O)Nc1cccs1	n	n	n	n	n	n
Cc1ccc(C(=O)Nc2c(C(=O)Nc3ccc(C)c(C)c3)sc3nc(C)cc(C)c23)cc1	x	n	x	x	n	x
COc1ccc(/C=C/C(=O)c2ccccc2O)cc1CN1CCOCC1	n	n	n	n	u	n
SMILES	Shiga inhibitor	Tb PYK inh	Giardia FBPA inh	LmPK inhibitor	Sm TGR inh	Cycloheximide cs
COC(=O)c1ccc(-n2c(C)ccc2-c2ccccc2)cc1	n	n	n	n	n	13.7
CCOC(=O)c1c(C)c(C(=O)Nc2ccc3c(c2)OCCO3)c(C)n1C	55.3	n	n	n	n	21.6
CC1=C/C(=N\NC(=S)Nc2cccnc2)CC(C)(C)C1	n	n	n	n	n	n
Clc1ccc(-c2noc(/C=C/c3ccccc3)n2)cc1	n	n	n	n	n	n
C=CCn1c(-c2ccc(F)cc2)n[nH]c1=S	n	n	u	n	n	n
C=CCn1c(-c2ccc(N)cc2)nc2ccccc21	50	n	n	n	n	n
Cc1cc2cc3c(cc2nc1SCC(=O)N1CCOCC1)OCO3	n	n	x	n	n	n
O=C(O)CSC1CC(=O)N(c2ccc(Cl)cc2)C1=O (stereo not drawn)	n	n	n	n	n[11.4 µM]	n
Cc1ccc(-c2ccc(C(=O)NCc3ccc(Cl)cc3)o2)c2ccccc12	n	n	n	n	14µM	n
O=C(c1cnccn1)N1CCC2(CC1)CCN(c1cccc(-c3ccccc3)c1)CC2	x	n	n	x	x	x

Bioassay records deposited in PubChem BioAssay by National Center for Advancing Translational Sciences (NCATS).
